According to PubChem BioAssay AID504766 (The Scripps Research Institute Molecular Screening Center, 2011):
The whole screen tested about 340,000 compounds, of which about 3,400 (1%) were called active.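 The calls were made as follows: active = inhibition above the mean over all tested compounds plus 3 SD (cut at about 4.2% in these data); inactive = the rest.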 The entries come from a sample that favours actives as a whole.

biological target: Nuclear receptor subfamily 0 group B member 1 (Homo sapiens) (UniProt P51843); experiment: relief of DAX1 transcriptional repression – cell-based, HEK293, Gal4-DAX1, luciferase luminescence, primary screen (AID 504766); details: HEK293 Gal4-DAX1 luciferase reporter, at 6.75 µM, active compounds read high;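 also: 0% = DAX1-transfected cells with DMSO and 100% = empty-vector control cells with DMSO; inhibition shows as a rise in luminescence from relieved DAX1 repression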
Sequence (P51843 207-470 limits assumed): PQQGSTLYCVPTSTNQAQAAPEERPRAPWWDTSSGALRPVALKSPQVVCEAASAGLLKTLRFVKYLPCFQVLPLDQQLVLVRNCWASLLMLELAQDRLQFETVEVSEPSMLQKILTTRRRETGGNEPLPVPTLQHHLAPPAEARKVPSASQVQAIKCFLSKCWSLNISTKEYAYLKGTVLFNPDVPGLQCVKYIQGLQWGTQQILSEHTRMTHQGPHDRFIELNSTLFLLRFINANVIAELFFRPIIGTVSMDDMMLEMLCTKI

Compound | inhibition
CCOC(=O)c1cnn2c(SC)ncnc12 | 0.53% (inactive)
O=C(CSc1ccc(Cl)cc1)NC1CC1 | 0.27% (inactive)
C[C@H]1CN(c2ccc(Br)cc2)C(=O)[C@@H]1CC(=O)Nc1ccc(Br)cc1 | 0.61% (inactive)
CC(=O)Nc1ccccc1NC(=O)c1cc(C)cc(C)c1 | 0.39% (inactive)
COc1ccc(-c2csc3nc(-c4ccccc4F)oc(=O)c23)cc1OC | -1.37% (inactive)
CCCn1c(N)c(C(=O)CSc2nnc(Cc3cccs3)n2C2CC2)c(=O)[nH]c1=O | 0.35% (inactive)
COc1ccc(N2CCN(C(=O)CCc3nc(-c4ccc(C)cc4)no3)CC2)cc1 | -0.22% (inactive)
COc1ccc(C2Nc3ccccc3C(=O)N2c2ccc(F)cc2)cc1Cn1nnc2ccccc21 (configuration not stated) | -0.72% (inactive)
O=C(/C=C/c1ccc2c(c1)OCCO2)c1ccc(O)cc1 | 16.4% (active)
C[C@H]1CN([C@@H](C)CO)C(=O)CCCn2cc(nn2)CO[C@@H]1CN(C)S(=O)(=O)c1ccccc1C#N | 0.36% (inactive)
COc1ccc(-c2cnc3c(c2)C(=O)N([C@H](C)CO)C[C@@H](C)[C@H](CN(C)Cc2ccccc2)O3)cc1 | 1.69% (inactive)
CCOc1ccc(S(=O)(=O)NCCC(=O)NNC(=O)c2ccc(F)cc2)cc1 | 1.04% (inactive)
C[C@@H]1CN([C@H](C)CO)C(=O)CCCn2nncc2CO[C@@H]1CN(C)C(=O)OCc1ccccc1 | 4.4% (active)
CC(C)CC1C(=O)N(Cc2cn(CC3CCCCC3)nn2)CCS(=O)(=O)N1Cc1ccc(-c2ccc(Cl)cc2)cc1 (configuration not stated) | 0.42% (inactive)
C[C@H]1CN([C@@H](C)CO)C(=O)CCCn2nncc2CO[C@@H]1CN(C)Cc1ccc(Oc2ccccc2)cc1 | -1.44% (inactive)
COc1ccc(-n2nc(C(=O)NCC(=O)N3CCN(c4ccccc4OC)CC3)c3ccccc3c2=O)c(OC)c1 | -1.07% (inactive)
C#Cc1cc(N2CCN(C(=O)c3ccoc3)CC2)n2nc(-c3cccc(Cl)c3)cc2n1 | -0.19% (inactive)
Cc1cc(OCC(=O)Nc2nccs2)c2c(C)c(C)c(=O)oc2c1 | 0.98% (inactive)
CC(C)(C)NC(=O)C(=O)NN=C1CCCCCCC1 | 6.84% (active)

Compound | inhibition
CN1CCN(c2ccncc2S(=O)(=O)N2CCCC2)CC1 | 0.96% (inactive)
COCCCn1c(=O)/c(=C/c2ccccc2OC(C)C)s/c1=C(\C#N)C(=O)Nc1ccc(C(=O)O)cc1 | 1.28% (inactive)
O=C(c1ccc(F)cc1)n1cc(C(=S)N2CCOCC2)c2ccccc21 | 1.01% (inactive)
CC(C)(CNC(=O)c1cc(=O)[nH]c2ccccc12)N1CCOCC1 | -0.11% (inactive)
CC1CC(NC(=S)N(C)C)CC(C)(C)C1 (configuration not stated) | 1.5% (inactive)
O=C1c2ccccc2C(=O)c2c1cccc2N1CCN(Cc2ccccc2)CC1 | 4.26% (active)
C[C@H](CO)N1C[C@H](C)[C@@H](CN(C)C(=O)c2cccc(F)c2)Oc2cc(-c3cncnc3)ccc2S1(=O)=O | 1.05% (inactive)
Cc1cccc(S(=O)(=O)N(C)C[C@@H]2OCc3cnnn3CCCC(=O)N([C@H](C)CO)C[C@@H]2C)c1 | -0.51% (inactive)
O=C(c1ccc(F)cc1)n1c(=S)nc2ccccn21 | 5.47% (active)
O=C(CSC(=S)N1CCOCC1)c1ccccc1 | -3.24% (inactive)
CCc1ccc(NC(=O)CN2C(=O)CSC2=O)cc1 | 1.29% (inactive)
COC(=O)C1NN=C(C(=O)c2ccc(Br)cc2)C1c1cccc(Br)c1 (configuration not stated) | 5.4% (active)
C[C@H](CO)N1C[C@H](C)[C@@H](CN(C)S(=O)(=O)c2ccc(F)cc2)OCc2cnnn2CCCC1=O | 0.91% (inactive)
Cc1cccc(NC(=O)Nc2ccc3c(c2)OCO3)n1 | 3.3% (inactive)
COc1ccc(-n2nc(C(=O)NCC(=O)N3CCC(C(N)=O)CC3)c3ccccc3c2=O)cc1OC | 5.14% (active)
CCC(=O)Nc1ccc2nn(-c3ccc(F)cc3)nc2c1 | 1.93% (inactive)
C[C@H]1CN([C@@H](C)CO)C(=O)CCCn2cc(nn2)CO[C@@H]1CN(C)S(=O)(=O)c1ccc(-n2cccn2)cc1 | 2.41% (inactive)
Cc1cc(C)c2c(=O)n3c(nc2c1)C(CC(C)C)NC(=O)c1cc2ccccc2cc1-3 (configuration not stated) | 0.81% (inactive)
COc1ccc(-c2ccc(CN3C(CC(C)C)C(=O)N(Cc4cn(CC5CCCCC5)nn4)CCS3(=O)=O)cc2)cn1 (configuration not stated) | -0.76% (inactive)

Compound | inhibition
FC(F)(F)c1cccc(Cc2noc(CN3CCC(N4CCCCC4)CC3)n2)c1 | 0.44% (inactive)
COC(=O)c1sc(SC)c(S(=O)(=O)C(C)C)c1N/N=C(\C#N)S(=O)(=O)c1ccccn1 | 4.53% (active)
c1ccc(Cn2nnc3c(NCC4CC4)ncnc32)cc1 | 1.59% (inactive)
CCOc1ccc(NS(=O)(=O)c2ccc(C(=O)NCC3CCCO3)cc2)cc1 (configuration not stated) | 0.78% (inactive)
N#CCCN(C(=O)Nc1ccc(Cl)c(Cl)c1)C1CCCCC1 | 1.35% (inactive)
O=C(Nc1cccc([N+](=O)[O-])c1)c1ccc2c(c1)OCO2 | 0.29% (inactive)
C=CCn1nc(C(=O)OCC)cc1-c1sc(NC(=O)c2ccccc2)nc1C | -1.54% (inactive)
CC1CC(=NNC(=O)C2COc3ccccc3O2)CC(C)(C)C1 (configuration not stated) | 0.05% (inactive)
CC1(C)CN(Cc2cccnc2)C(=O)[C@H]1CC(=O)Nc1ccc(Br)cc1 | -0.18% (inactive)
Cc1ccccc1-c1ccc2c(c1)O[C@@H](CN(C)Cc1ccc(C(=O)O)cc1)[C@@H](C)CN([C@H](C)CO)S2(=O)=O | -0.49% (inactive)
CCN(CC)CCN(C(=O)c1ccc2c(c1)CCCC2)c1nc2c(OC)cccc2s1 | -0.58% (inactive)
CSC1=NN(c2ccccc2)CN(c2ccccc2)N1C | 0.33% (inactive)
CC(C)CC1C(=O)N(Cc2cn(Cc3ccco3)nn2)CCS(=O)(=O)N1Cc1ccc(-c2ccc(Cl)c(Cl)c2)cc1 (configuration not stated) | -1.34% (inactive)
COc1ccc(OC)c(C(=O)NC2CCCc3c2cnn3-c2cc(C)cc(C)c2)c1 (configuration not stated) | -1.87% (inactive)
CSc1ncnc2c1ncn2CCCNCC1CCCCC1 | -0.19% (inactive)
COC(=O)c1cccc(N(C(=O)CNC(=O)c2cccs2)C(C(=O)NCC2CCCO2)c2ccc(OC)c(OC)c2)c1 (configuration not stated) | 4.73% (active)
COC(=O)c1c(NC(=O)CN(c2ccc(C)c(C)c2)S(C)(=O)=O)sc2c1CCCC2 | 0.52% (inactive)
COc1ccc(Cn2c(=S)[nH]c3cc(C(=O)N4CCCCC4)ccc3c2=O)cc1 | -0.61% (inactive)
COCCCn1c(C(=O)NC2CCCCC2)cc2c(=O)n3cccc(C)c3nc21 | -1.22% (inactive)
